The test system of this assay is E. coli TESEC Mtb Alr. The assay is described as follows: growth (OD600 after 10 h); higher = more growth (less inhibition). The settings on record: compound 0.1 mM. As to the method:
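TESEC Mtb Alr E. coli, or the Alr+ wild-type control, in 384-well plates with Prestwick library compounds at 0.1 mM and 1% DMSO, across arabinose induction levels of 1E3 to 1E7 nM. Growth is read as OD600 after 10 h at 37 °C in triplicate biological replicates.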

[1] abbreviates: arabinose 1000 nM, raw OD600 reference: median of DMSO wells 0.294, cell-free background 0.041.
Where [2] appears, read: arabinose 10000 nM, raw OD600 reference: median of DMSO wells 0.264, cell-free background 0.041.
The mark [3] stands for this setting: arabinose 100000 nM, raw OD600 reference: median of DMSO wells 0.201, cell-free background 0.041.
Where [4] appears, read: arabinose 1000000 nM, raw OD600 reference: median of DMSO wells 0.193, cell-free background 0.041.
Where [5] appears, read: arabinose 10000000 nM, raw OD600 reference: median of DMSO wells 0.146, cell-free background 0.041.

Structures are written as SMILES. Counter-ions that a name gives are not always drawn. ± gives the standard deviation of the averaged measurements.

`Nc1ccc(C(=O)NCC(=O)O)cc1` [Aminohippuric acid]: the growth runs as follows: under setting [1], 0.297 ± 0.018; under setting [2], 0.2604 ± 0.0024; under setting [3], 0.186 ± 0.022; under setting [4], 0.189 ± 0.006; under setting [5], 0.138 ± 0.0027.

For `NS(=O)(=O)c1cc2c(cc1Cl)N=C(CSCc1ccccc1)NS2(=O)=O` [Benzthiazide], the growth runs as follows: under setting [1], 0.292 ± 0.023; under setting [2], 0.254 ± 0.0055; under setting [3], 0.171 ± 0.017; under setting [4], 0.169 ± 0.0062; under setting [5], 0.132 ± 0.0022.

Regarding `CN1CCN(C2=Nc3ccccc3Oc3ccc(Cl)cc32)CC1` [Loxapine succinate], the growth by setting is: under setting [1], 0.182 ± 0.0068; under setting [2], 0.194 ± 0.0033; under setting [3], 0.189 ± 0.0039; under setting [4], 0.12 ± 0.0061; under setting [5], 0.158 ± 0.0041.

For `CNCCCC1c2ccccc2C=Cc2ccccc21` [Protriptyline hydrochloride], the growth turned out to be 0.219 ± 0.0041 under setting [1]; 0.256 ± 0.018 under setting [2]; 0.157 ± 0.0029 under setting [3]; 0.12 ± 0.0051 under setting [4]; 0.137 ± 0.0036 under setting [5].

As for `O=C1CCc2ccc(OCCCCN3CCN(c4cccc(Cl)c4Cl)CC3)cc2N1` [Aripiprazole], the growth is, setting by setting: under setting [1], 0.243 ± 0.021; under setting [2], 0.298 ± 0.02; under setting [3], 0.15 ± 0.005; under setting [4], 0.1175 ± 0.001; under setting [5], 0.159 ± 0.006.

In the case of `CN(Cc1cnc2nc(N)nc(N)c2n1)c1ccc(C(=O)N[C@@H](CCC(=O)O)C(=O)O)cc1` [Methotrexate], the growth under setting [1] worked out at 0.285 ± 0.011; the growth under setting [2] was 0.244 ± 0.013; the growth under setting [3] amounted to 0.195 ± 0.011; the growth under setting [4] came out at 0.155 ± 0.0048; the growth under setting [5] was 0.144 ± 0.002.

For `COc1cc2c(cc1OC)C(=O)C(CC1CCN(Cc3ccccc3)CC1)C2` (stereo not given) [Donepezil hydrochloride], the growth reads like this: under setting [1], 0.251 ± 0.0063; under setting [2], 0.259 ± 0.0054; under setting [3], 0.158 ± 0.0035; under setting [4], 0.174 ± 0.013; under setting [5], 0.142 ± 0.0099.

`COc1cc(C(=O)OCCCN2CCCN(CCCOC(=O)c3cc(OC)c(OC)c(OC)c3)CC2)cc(OC)c1OC` [Dilazep dihydrochloride]: the growth worked out at 0.264 ± 0.034 under setting [1]; 0.291 ± 0.0076 under setting [2]; 0.18 ± 0.0077 under setting [3]; 0.118 ± 0.0022 under setting [4]; 0.154 ± 0.0029 under setting [5].

The record behind these values is the supplement of paper PMC9262897, “Low-cost anti-mycobacterial drug discovery using engineered E. coli” (Nature Communications, 2022).
